Compound activity as filed in PubChem BioAssay.
In the library only some 2.8% were active in any assay of this set; here they are far more common.
Pol iota inh: blocks human DNA polymerase iota activity; Q9UNA4; Pol iota fluorescent replication assay, 10 min; Potency, µM (doses to about 115 µM), inactives show at the highest dose activity, negative = inhibition, usual class: inhibitors; hit rate 1% among 390,000; also: potency is read from the fitted curve at half-maximal effect
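Fluorescent replication assay read twice, at 0 min and 10 min after adding 50 nM (final) substrate. Enzyme (10 nM) and compounds were first incubated 15 min at room temperature; enzyme-free buffer wells were negative controls.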
POLK inh: inhibitors of human DNA polymerase kappa. purified Pol kappa, fluorescent DNA synthesis assay, 10 min. Potency, µM (top dose mostly 107 µM), for the others: at the top dose activity, negative = inhibition, usual class: inhibitors. Q9UBT6. AID 588579. hit rate 0.53% among 400,000; also: potency is read from the fitted curve at half-maximal effect; % is scaled to controls: 0 for no effect and ±100 for the full control effect
Target sequence (Q9UBT6 whole entry, looked up): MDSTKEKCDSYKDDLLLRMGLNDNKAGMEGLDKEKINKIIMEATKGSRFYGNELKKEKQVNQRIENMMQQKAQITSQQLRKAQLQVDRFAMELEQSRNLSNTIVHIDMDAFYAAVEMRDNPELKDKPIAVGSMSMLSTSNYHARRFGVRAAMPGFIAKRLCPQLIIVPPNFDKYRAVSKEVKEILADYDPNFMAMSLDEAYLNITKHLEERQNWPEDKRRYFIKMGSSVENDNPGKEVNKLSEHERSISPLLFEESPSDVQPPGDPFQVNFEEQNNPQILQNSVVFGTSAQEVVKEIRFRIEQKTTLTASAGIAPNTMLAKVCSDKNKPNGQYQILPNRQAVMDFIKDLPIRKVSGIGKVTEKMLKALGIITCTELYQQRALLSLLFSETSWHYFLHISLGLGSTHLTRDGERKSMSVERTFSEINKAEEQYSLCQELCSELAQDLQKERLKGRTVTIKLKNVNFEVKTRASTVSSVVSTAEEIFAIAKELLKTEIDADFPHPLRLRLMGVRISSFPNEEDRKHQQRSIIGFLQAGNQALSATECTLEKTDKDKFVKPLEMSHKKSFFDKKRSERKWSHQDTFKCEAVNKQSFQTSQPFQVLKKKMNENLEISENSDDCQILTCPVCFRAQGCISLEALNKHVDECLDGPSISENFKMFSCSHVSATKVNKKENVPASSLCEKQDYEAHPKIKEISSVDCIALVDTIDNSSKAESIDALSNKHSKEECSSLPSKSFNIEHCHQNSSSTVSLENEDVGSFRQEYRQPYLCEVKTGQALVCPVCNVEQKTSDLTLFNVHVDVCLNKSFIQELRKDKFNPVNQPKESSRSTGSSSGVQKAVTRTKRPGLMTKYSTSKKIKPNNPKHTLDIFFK
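10 nM Pol kappa preincubated 15 min at room temperature with compounds, then reaction started with substrate at 50 nM final. Fluorescence read kinetically at 0 and 10 min; buffer-only wells served as negative control.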
POLB inh: DNA polymerase beta (human) inhibition. Potency, µM (highest dose often 114 µM), without a hit: at the top dose activity change, negative = inhibition, actives largely listed as inhibitors. P06746. hit rate 1.3% among 340,000. Pol beta primer extension/strand displacement, fluorescence kinetic; also: potency is read from the fitted curve at half-maximal effect; % is scaled to controls: 0 for no effect and ±100 for the full control effect
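Reaction started by 50 nM substrate onto compound-treated Pol beta (10 nM, 15 min preincubation, room temperature); plates read at 0 min and 10 min. Normalized concentration-effect data fitted by four-parameter Hill equation.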
Pol eta inh: DNA polymerase eta (human) inhibition. Potency, µM (titrated, usually from 114 µM), without a hit: at the highest dose activity change, negative = inhibition, hits mostly inhibitors. Q9Y253. recombinant Pol eta, fluorescent DNA replication assay. hit rate 1.2% among 390,000; also: potency is read from the fitted curve at half-maximal effect; % is scaled to controls: 0 for no effect and ±100 for the full control effect
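Pol eta (10 nM) was preincubated with compounds for 15 min at room temperature, after which fluorescent replication substrate (50 nM final) was added to start the reaction. Fluorescence was read kinetically at 0 and 10 min.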
WRN inhibitor: blocks human WRN helicase. WRN helicase unwinding, fluorescent forked duplex, kinetic. Potency, µM (top dose mostly 114 µM), inactives show top-dose activity change, negative = inhibition, actives largely listed as inhibitors. hit rate 0.46% among 360,000. AID 651768; also: potency is read from the fitted curve at half-maximal effect; % is scaled to controls: 0 for no effect and ±100 for the full control effect; nearly all actives have a fitted effect of over 55% in size
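WRN at 20 nM final was preincubated with compound for 15 min at room temperature; reaction started with 100 nM forked duplex oligonucleotide carrying fluorophore and quencher plus 2 mM ATP (final). Unwinding followed kinetically by red fluorescence (ex 525/em 598 nm).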
PI5P4K alpha inh: inhibitors of human PI5P4K alpha; P48426; max response, %; AID 652105; PI5P4Kalpha enzyme, ADP-Glo luminescence, 60 min; stronger effect = lower value; hit rate 1.2% among 330,000; active = max response of -50% or lower; inconclusive = between -30% and -50%; inactive = -30% or higher; also: value at the top dose of about 77 µM; % is scaled to controls: 0 for no effect and ±100 for the full control effect
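Reactions run in 0.038 M HEPES pH 7.4, 0.28 mM EGTA, 0.1% CHAPS and 5% DMSO, with PI5P4Kalpha, substrate, compound and 5 microM ATP final, one hour at room temperature. Readout is ADP-Glo luminescence.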
* marks the source's active call; other numbers are inactive results; ? = inconclusive; . = no result shown; [ ] = dose if it differs, or a comment. Unless noted, calls follow the shape of the dose curve; as a rule, active = well fitted curve in the direction sought with a large enough effect; inconclusive = small, poorly fitted or top-dose-only effect, or another doubt; inactive = no such curve, though single readings can be large; an effect the other way counts as inactive or inconclusive.

SMILES	Pol iota inh	POLK inh	POLB inh	Pol eta inh	WRN inhibitor	PI5P4K alpha inh
COc1ccc(CN2CCC(=O)N([C@H](CO)c3ccccc3)CC2)cc1OC	29%	8%	17%	-8%	3%	2
CCC1CN(C(=O)N2CCC(C(=O)NCc3cccc(F)c3)CC2)c2cc(C)ccc2O1 (centres undefined)	79µM*	?	-23%	-8%	.	.
C#CCOCCOCCOCCNc1nc(N2CCN(C(=O)CCCCCCCCCCNC(=O)[C@H](CCCCN)n3cc(CCO)nn3)CC2)nc(N2CCN(C(=O)CCCCCCCCCCNC(=O)[C@H](CCCCN)n3cc(CCO)nn3)CC2)n1	14%	-15%	.	?	-10%	-67*
CCCCc1nnc(SCCSc2nnc(CCCC)n2N)n1N	89µM*	-6%	28%	-10%	7%	0
O=C(CCCc1c[nH]c2ccccc12)NCCc1c[nH]c2ccccc12	29%	-6%	-2%	89µM*	-2%	-5
CCOC1=CC2=C(C(=O)C(Cl)=CC2=O)[C@@H]2CN(S(=O)(=O)c3ccc(C)cc3)[C@@H](c3ccccc3)[C@H]12	.	.	.	.	-21%	-107*
COc1ccc(C(=O)NCCn2cc(SCc3cc(C)ccc3C)c3ccccc32)cc1	89µM*	-9%	3%	-5%	.	.
COc1ccc(C(=O)OCC(=O)NCc2ccco2)cc1OC	20µM*	79µM*	10µM*	11µM*	?	-19
O=C(CNC(=O)C12CC3CC(CC(C3)C1)C2)NCc1ccccc1	45%	-15%	.	1%	-18%	4
COc1ccc(C(=O)CSc2ccc(-c3ccccc3)nn2)cc1	9%	-14%	7%	-8%	-21%	5
CC(C)c1cc(C(=O)N2CCCC(N3CCN(c4ccc(F)cc4)CC3)C2)no1 (centres undefined)	46%	-5%	4%	-24%	-1%	3
COC(=O)c1ccc(-c2ccc(/C=N/NC(=O)Cc3nnc(N)s3)o2)cc1	?	-15%	-7%	?	-7%[11.6 µM]	-56*
COc1cccc(N2CCN(C(=O)c3cc4c(s3)-c3c(C)cccc3OC4)CC2)c1	19%	-6%	1%	-5%	.	.
N#Cc1ccc(/C=C/C(=O)c2ccccc2)cc1	?	-4%	1%	9%	-31%	4
COC(=O)C1=C2SC(C)C(=O)N2C(N)=C(C#N)C1c1cc(OC)c(OC)c(OC)c1 (centres undefined)	-9%	-7%	13%	-16%	-1%	?
COc1ccc(CNc2ncnc3ccc(-c4ccccc4C#N)cc23)c(OC)c1	.	40µM*	.	.	.	.
CC(CCc1ccco1)NC(=O)c1cccc2c1C(=O)N(C1CCCCC1)C2 (centres undefined)	7%	-8%	?	-18%	-2%	-5
CCc1ccc(S(=O)(=O)/N=C2\C=C(NS(=O)(=O)c3ccccc3)C(=O)c3ccccc32)cc1	?	-27%	?	89µM*	-12%	?
COc1cc(/C=C/[N+](=O)[O-])ccc1OC(=O)c1cc2ccccc2oc1=O	?	-17%	-19%	?	-29%[11.6 µM]	-61*
Cc1ccc(-n2nc3ccc(NC(=O)c4ccco4)cc3n2)cc1	?	-41%	25µM*	?	-19%[57.1 µM]	-2
COC(C(=O)C(O)C(C)O)C1Cc2cc3cc(OC4CC(OC5CC(O)C(O)C(C)O5)C(O)C(C)O4)c(C)c(O)c3c(O)c2C(=O)C1OC1CC(OC2CC(OC3CC(O)C(OC)C(C)O3)C(O)C(C)O2)C(O)C(C)O1 (centres undefined)	22µM*	79µM*	.	11µM*	?	-6
O=C1NN(c2ccccc2)C(=O)/C1=C/c1coc2ccccc2c1=O	?	?	-21%	?	?	-64*
O=C(O)CCC(=O)N1N=C(c2ccco2)CC1c1cccs1 (centres undefined)	-5%	4%	?	-9%	-16%	?
CC(=O)N1c2ccc(S(=O)(=O)NCC3CCC(C(=O)NCCC(C)C)CC3)cc2CC1C (centres undefined)	-20%	2%	-2%	-6%	.	.
O=c1cc(O)c2c(=O)n(Cc3ccccc3)c3ccccc3c2o1	?	-8%	25µM*	?	?	-20
SMILES	Pol iota inh	POLK inh	POLB inh	Pol eta inh	WRN inhibitor	PI5P4K alpha inh
CC(C)(C)n1ncc2c(=O)n(Cc3ccc(Cl)cc3C(F)(F)F)cnc21	-22%	-12%	.	.	.	.
CCOC(=O)C1=C(C)N(C)C(=O)NC1c1cc2c(cc1[N+](=O)[O-])OCO2 (centres undefined)	2.8µM*	?	18µM*	-14%	1%	-3
O=c1cc(CSc2nnnn2-c2ccccc2)nc(Nc2ccc(F)cc2)[nH]1	45µM*	?	45µM*	?	-21%	-2
Cc1cc(Cl)ccc1N=c1ssnc1Cl	?	0%	10%	-18%	50µM*	-53*
COc1cc(/C=C/C(=O)c2c(O)cc(C)oc2=O)cc(OC)c1O	?	-13%[60.1 µM]	0%	?	-16%	2
COc1ccc(OC)c(CCNC(=O)Cn2ccc3cc(S(=O)(=O)N4CCCCC4)ccc32)c1	21%	4%	0%	-12%	.	.
CCOC(=O)c1ccc(NC(=O)c2c(NCc3cc(OC)c(OC)cc3OC)sc3c2CCCC3)cc1	-8%	-12%[60.1 µM]	-26%	-6%	.	.
Oc1ccc(N=Cc2ccc(OCc3ccccc3)cc2)cc1	?	-22%	2%	22µM*	-19%	?
COc1cccc2cc(/C(C)=N/Nc3nc(-c4cc(C)ccc4C)cs3)c(=O)oc12	-15%	-8%	40µM*	50µM*	?	.
Cn1c(=O)[nH]c(=O)c2c1[nH]c(=S)n2CCCc1ccccc1	-28%	-12%	43%	?	9%	-52*
COc1ccc(NC(=O)/C(Cl)=C(/Cl)S(=O)Cc2ccccc2Cl)cn1 (centres undefined)	?	-7%	-1%	8%	11µM*	?
O=C(NC1CCCCC1)C(c1ccncc1)N(Cc1ccc2c(c1)OCO2)C(=O)C(F)(F)F (centres undefined)	35µM*	79µM*	7%	9%	-8%[57.1 µM]	8
COc1ccc(CNC(=O)CSc2ncc(S(=O)(=O)c3ccc(Br)cc3)c(=O)[nH]2)cc1	-20%	-13%	17%	-11%	.	.
COc1cc(OC)cc(C(=O)Nc2nnc(NC(=S)Nc3ccccc3)s2)c1	5%	79µM*	-3%	?	?	-55*
O=C(Nc1nc2ccccc2[nH]1)c1ccc(F)cc1	-5%[58.9 µM]	0%	4%	-7%	0%	.
COCCNC(=O)C1CCCN(C(=O)c2ccc3c(c2)C(C)(C)CCC3(C)C)CC1 (centres undefined)	.	.	.	.	2%	1
O=C(NCCc1ccccc1)C1CC(=O)N(C2CCCCCC2)C1 (centres undefined)	79µM*	0%	-7%	5%	-4%	.
CC1CCCN(c2nc3c(-c4ccc(Cl)cc4)nnn3c3ccccc23)C1 (centres undefined)	65%	-3%	5%	-13%	.	.
